The AC50 is the concentration giving half of the maximal activity seen.

Molecules are shown by their SMILES. Inconclusive results are not listed. Calls of active or inactive are those of the source. Rule for the calls, unless noted: active = hit-call score of the fitted dose curve at least 0.9, where 1 is the maximum; inconclusive = response in the unintended direction; inactive = score below 0.9.

The nature of assay [1]: CCTE_Deisenroth_5AR_NBTE_acceptor: CCTE's 5alpha-reductase NanoBRET Target Engagement Assay - Autofluorescence Screen, Deisenroth Lab (AID 2284321; active = hit-call score of the fitted dose curve at least 0.9, where 1 is the maximum; inactive = score below 0.9;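 note: compound fluorescence in the acceptor channel under 460 nm excitation flags autofluorescence artifacts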). The note with it: actives raise or lower the signal. The method, boiled down:
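Acceptor-channel fluorescence flags artifacts, with excitation fixed at 460 nm. Nominal 100 uM chemical samples were read in triplicate runs, and signal changes were fitted in both directions relative to DMSO.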
Background: In BRET a luciferase serves as donor, and the signal depends on an acceptor being close.

The next assay concerns SRD5A2 (gene 6716). In words: CCTE_Deisenroth_5AR_NBTE_ratio: CCTE's 5alpha-reductase NanoBRET Target Engagement Assay - Ratio, Deisenroth Lab (AID 2284322; active = hit-call score of the fitted dose curve at least 0.9, where 1 is the maximum; inactive = score below 0.9). The note with it: actives raise or lower the signal. Put shortly:
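SRD5A2-NanoLuc HEK293T; cmpd 10 nM-29.9 uM, 3 h preinc + testosterone tracer 2 h; NanoBRET ratio 650/460; bidirectional fit vs DMSO.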

In another assay the test system is SERPINA7 (gene 6906). In words: CCTE_GLTED_hTBG: CCTE's human Thyroxine-binding Globulin (TBG) Inhibition Assay, Great Lakes Toxicology and Ecology Division (GLTED) Lab (AID 2284343).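 Note: active chemicals lower fluorescence versus DMSO baseline by displacing probe.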 Put shortly: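 Steps: combine TBG with chemical; incubate 2 hours so that disruptors release ANSA; record fluorescence (380 ex, 475 em). Loss of signal was fitted against DMSO controls.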

Assay [2] in a line: IUF_NPC1_cytotoxicity_72hr: Cytotoxicity Assessment at 72 hours in the Leibniz Research Institute for Environmental Medicine (IUF) Neural Progenitor Cell Proliferation Assay (NPC1) (AID 2284332).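 Note: rising LDH signal means more cytotoxicity.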 Put shortly:
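Readout is fluorescence from LDH-dependent resazurin conversion, sampled from culture medium after compound contact lasting 72 h. Each well holds one 0.25-0.35 mm human progenitor sphere kept at 37C, 5% CO2 with EGF and FGF.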

Assay [3] in a line: VALA_MIGHUV1_ScratchOnly_WoundArea: VALA Sciences human Umbilical Vein Endothelial Cell Migration (MIGHUV) Assay, Area of Scratch Wound Inhibited Recovery (AID 2284336). The method, boiled down:
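Wound area remaining after 24 h recovery imaged by Hoechst nuclear fluorescence in scratched HUVEC cultures, chemicals added within 30 min of scratching across a 6-point series. Gain of signal fitted against 0.1% DMSO; cytochalasin D positive control.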

Assay [4] is described as follows: VALA_TUBHUV_Agonist_TubuleLength: VALA Sciences human Umbilical Vein Endothelial Tubule Formation (TUBHUV) Agonism Assay (AID 2284337). Put shortly: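 Tubule length quantified by CD31 immunofluorescence imaging after fixation. HUVEC-HDF co-cultures (1:3) pre-grown 3 days with 10 ng/ml VEGF, then dosed 3 days in VEGF medium; 0.1 % DMSO vehicle baseline.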
A short description of assay [5]: VALA_TUBIPS_Agonist_CellCount: Viability Assessment in the VALA Sciences human iPS-derived Endothelial Tubule Formation (TUBIPS) Agonism Assay (AID 2284338).
A short description of assay [6]: CCTE_Mundy_HCI_iCellGluta_NOG_NeuronCount: CCTE's Neurite Outgrowth Assay in iCellGluta cells for Neuron Count, Mundy Lab (AID 2284340).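 Note: cells fixed about 48 h after compound addition.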 Put shortly:
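Neuron count read by automated high-content imaging of Hoechst 33342 and betaIII-tubulin/Alexa Fluor-488 labelling in human iPSC glutamatergic neurons. Activity fitted relative to DMSO.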

The nature of assay [7]: CCTE_Mundy_HCI_iCellGluta_NOG_NeuriteCount: CCTE's Neurite Outgrowth Assay in iCellGluta cells for Neurite Count, Mundy Lab (AID 2284342).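 Note: chemical exposure about 48 hours starting 2 hours after plating.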
Assay [8] relates to Brachyury (BRA) Protein Expression, Deisenroth Lab, TBXT (gene 6862). In words: CCTE_Deisenroth_DEVTOX-GLR_legacy_Bra: (Legacy) CCTE's DevTox GLR-Endo Assay Evaluation of Brachyury (BRA) Protein Expression, Deisenroth Lab (AID 2284329; active = hit-call score of the fitted dose curve at least 0.9, where 1 is the maximum; inactive = score below 0.9). Put shortly:
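Percent Bra-positive cells, scored by high-content imaging against a threshold of 5x BMAD over the undifferentiated control median, with the 0.2% DMSO median subtracted. RUES2-GLR cultures were dosed twice at 24 h intervals across a 48 h differentiation, at 1 nM–200 uM in ten steps, with n=4 replicates.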

Assay [9] can be described thus: CCTE_Deisenroth_DEVTOX-GLR_legacy_CellCount: (Legacy) Viability Assessment in CCTE's DevTox GLR-Endo Assay, Deisenroth Lab (AID 2284331; active = hit-call score of the fitted dose curve at least 0.9, where 1 is the maximum; inactive = score below 0.9). The note with it: actives raise or lower the signal. The method, boiled down: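 RUES2-GLR human pluripotent cells were seeded 24 h, then differentiated 48 h with two compound doses at 24 h intervals (10-point, 1 nM - 200 uM). Fixed nuclei were imaged and counted; bidirectional fitting versus 0.2% DMSO.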

Assay [10] concerns SRY-box transcription factor 17 (SOX17) Protein Expression, Deisenroth Lab, SOX17 (gene 64321). Nature of the assay: CCTE_Deisenroth_DEVTOX-GLR_legacy_Sox17: (Legacy) CCTE's DevTox GLR-Endo Assay Evaluation of SRY-box transcription factor 17 (SOX17) Protein Expression, Deisenroth Lab (AID 2284341; active = hit-call score of the fitted dose curve at least 0.9, where 1 is the maximum; inactive = score below 0.9). The note with it: actives raise or lower the signal. The method, boiled down: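 Percent SOX17-positive cells, scored by high-content imaging as mean intensity exceeding pluripotent-control median by 5x BMAD, divided by cell count. Human RUES2-GLR endoderm differentiation, 48 h, two exposures 24 h apart, 1 nM–200 uM; DMSO-referenced bidirectional fitting.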

Assay [11] deals with SRY-box transcription factor 2 (SOX2) Protein Expression, Deisenroth Lab, SOX2 (gene 6657). Nature of the assay: CCTE_Deisenroth_DEVTOX-GLR_legacy_Sox2: (Legacy) CCTE's DevTox GLR-Endo Assay Evaluation of SRY-box transcription factor 2 (SOX2) Protein Expression, Deisenroth Lab (AID 2284346; active = hit-call score of the fitted dose curve at least 0.9, where 1 is the maximum; inactive = score below 0.9). Put shortly:
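Percent Sox2-positive cells was scored by high-content imaging of 5 fields per well. Positivity cutoff was 5x BMAD over the directed endoderm control, and the DMSO median was subtracted. Cells were RUES2-GLR, dosed twice at 24-h intervals over 48 h of differentiation (1 nM-200 uM).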

As for `CC(=Cc1ccccc1)[N+](=O)[O-]`, the molecule was classed as inactive (in assay [1]; in the assay with SRD5A2 (gene 6716)).

Consider `CCCCCCCCCCCCc1cccc(S(=O)(=O)O)c1`, for which the AC50 in the assay on SERPINA7 (gene 6906) is 22.2 µM (active).

Regarding `O=S1OC[C@@H]2[C@H](CO1)[C@]1(Cl)C(Cl)=C(Cl)[C@@]2(Cl)C1(Cl)Cl` (stereo partly drawn), the call in assay [2] was inactive.

With `Nc1ncn[nH]1`, the result in [3], in [4] and in [5] was inactive.

In the case of `O=C(NC(=O)c1c(F)cccc1F)Nc1cc(Cl)c(OC(F)(F)C(F)C(F)(F)F)cc1Cl` (stereo not drawn), the AC50 in the assay on SERPINA7 (gene 6906) is 19.5 µM (active).

As to `Cc1ccccc1OP(=O)(Oc1ccccc1C)Oc1ccccc1C`, the AC50 was 13.5 µM (active) in [6] and 12.5 µM (active) in [7].

Take `O=[N+]([O-])c1ccccc1O`: in assay [1], the molecule was classed as inactive. Besides, the AC50 in the assay on SRD5A2 (gene 6716) was 50 µM (active).

For `CCOCn1c(-c2ccc(Cl)cc2)c(C#N)c(Br)c1C(F)(F)F`, the half-maximal activity concentration (AC50) in assay [2] was 50.4 µM (active); in [6], 27.1 µM (active); in assay [7] it was 21.3 µM (active); with SERPINA7 (gene 6906), 2.12 µM (active).

`O=c1nc(O)n(Cl)c(=O)n1Cl`: the outcome (in assay [1]; with SRD5A2 (gene 6716)) was inactive.

Regarding `O=S1(=O)OC(c2cc(Br)c(O)c(Br)c2)(c2cc(Br)c(O)c(Br)c2)c2ccccc21`, in assay [1], the outcome was inactive. The AC50 is 4.66 µM (active) with SRD5A2 (gene 6716) and 7.4 µM (active) with SERPINA7 (gene 6906).

For the molecule `CS(=O)(=O)c1ccc(C(=O)C2C(=O)CCCC2=O)c(Cl)c1COCC(F)(F)F`, the call in assay [2] and in assay [6] was inactive. Further, the half-maximal activity concentration (AC50) in [7] is 25.3 µM (active).

Take `N#CCCC(Br)(C#N)CBr` (stereo not drawn): the half-maximal activity concentration (AC50) is 54.4 µM (active) in [1] and 69.9 µM (active) with SRD5A2 (gene 6716).

In the case of `CCC[CH2][Sn]([Cl])([Cl])[CH2]CCC`, the half-maximal activity concentration (AC50) in [1] is 5.59 µM (active); with SRD5A2 (gene 6716) it was 13 µM (active).

With `OC(Cc1ccccc1Cl)(Cn1[nH]cnc1=S)C1(Cl)CC1` (stereo not drawn), the result in assay [2] and in assay [7] was inactive. Also, in assay [6], the concentration at half-maximal activity (AC50) was 50 µM (active).

In the case of `CNC(=O)CSP(=O)(OC)OC`, the molecule was classed as inactive in [2].

Turning to `CC1(C)[C@H](C(=O)O[C@H](C#N)c2cccc(Oc3ccccc3)c2)[C@@H]1/C=C(\Cl)C(F)(F)F`, the result in [2], in assay [6] and in [7] was inactive.

With `NC(=O)c1ccc(N)nc1`, the AC50 is 24.1 µM (active) in [8], 30.6 µM (active) in assay [9], 21 µM (active) in assay [10] and 52.9 µM (active) in assay [11].

Turning to `O=c1[nH]c(=O)n(Cl)c(=O)n1Cl`, the result (in assay [1]; in the assay on SRD5A2 (gene 6716)) was inactive.

As to `CCOP(=S)(OCC)O/N=C(\C#N)c1ccccc1`, the result in [1] was inactive. For the same molecule, the half-maximal activity concentration (AC50) with SRD5A2 (gene 6716) was 20.1 µM (active); in the assay on SERPINA7 (gene 6906) it was 20.6 µM (active).

For `O=C(O)COc1cc(Cl)c(Cl)cc1Cl`, the AC50 in the assay with SERPINA7 (gene 6906) was 45.6 µM (active).

On to `Cc1cc(C(F)(C(F)(F)F)C(F)(F)F)ccc1NC(=O)c1cccc(I)c1C(=O)NC(C)(C)CS(C)(=O)=O`, for which the molecule was called inactive in [2], in assay [6] and in assay [7].

(Values after PubChem BioAssay (EPA / NIEHS).)
